# Laboratory results taken from PubChem BioAssay (NCATS).
# Results filed as inconclusive are left out. A call without a number means that no potency is given here. Values without a mark were called inactive. Activity calls are given as the source filed them. Calls follow the shape of the dose curve; as a rule, active = well fitted curve in the direction sought with a large enough effect; inconclusive = small, poorly fitted or top-dose-only effect, or another doubt; inactive = no such curve, though single readings can be large; an effect the other way counts as inactive or inconclusive.
# Tests used:
# [1] = target: Cytochrome P450 3A7 (Homo sapiens) (UniProt P24462); experiment: Cytochrome P450 family 3 subfamily A member 7 (CYP3A7) small molecule antagonists: luciferase biochemical qHTS assay (AID 1963596); also: nearly all actives have a fitted effect of over 40% in size
# Cytochrome P450 3A7 (Homo sapiens), sequence (P24462 whole entry, looked up): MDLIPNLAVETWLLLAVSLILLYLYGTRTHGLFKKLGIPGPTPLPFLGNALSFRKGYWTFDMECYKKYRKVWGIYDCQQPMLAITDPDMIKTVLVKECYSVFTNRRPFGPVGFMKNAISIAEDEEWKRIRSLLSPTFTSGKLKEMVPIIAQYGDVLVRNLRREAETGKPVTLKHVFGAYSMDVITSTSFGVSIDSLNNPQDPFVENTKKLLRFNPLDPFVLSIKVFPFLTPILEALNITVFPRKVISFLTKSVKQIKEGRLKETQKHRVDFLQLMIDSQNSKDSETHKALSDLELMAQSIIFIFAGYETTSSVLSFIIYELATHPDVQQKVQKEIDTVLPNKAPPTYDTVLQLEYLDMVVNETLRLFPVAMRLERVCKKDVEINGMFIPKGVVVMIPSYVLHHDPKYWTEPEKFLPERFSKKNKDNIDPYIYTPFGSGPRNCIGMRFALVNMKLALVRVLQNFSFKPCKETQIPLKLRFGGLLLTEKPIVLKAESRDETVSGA
# Procedure, shortened: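 Recombinant CYP3A7 P450-Glo luminescent assay: enzyme-proluciferin substrate mix preincubated with compound 10 min at room temperature, reaction started with NADPH regeneration system for 1 h. Luciferin detected by luminescence; ketoconazole as positive control.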
# [2] = Viability qHTS for spleen associated tyrosine kinase inhibitor (SYKi) naive MV4-11 cells (AID 1963823); also: nearly all actives have a fitted effect of over 40% in size; also: potency is read from the fitted curve at half-maximal effect
# Procedure, shortened: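 Luminescence from CellTiter-Glo, developed 10 min at room temperature, gave viability of MV4-11 cells never exposed to SYK inhibitor. Cells (500/well) had been incubated with compounds for 72 hr under standard culture conditions.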
# [3] = Viability qHTS for spleen associated tyrosine kinase inhibitor (SYKi) drug resistant MV4-11 cells (AID 1963824); also: nearly all actives have a fitted effect of over 35% in size; also: potency is read from the fitted curve at half-maximal effect
# Procedure, shortened: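 SYK-inhibitor-resistant MV4-11 AML cells were seeded at 500 per well onto compound and cultured 72 hours (37 °C, 5% CO2). CellTiter-Glo was then added, and after 10 min at room temperature, luminescence gave viability.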
# [4] = Quantitative highthroughput screen to assess conditional lethalithy of NOMO1 cells grown in RPMI1640 with dialyzed fetal bovine serum (RPMI+ds) (AID 1963877); also: series mostly up to about 46 µM; nearly all actives have a fitted effect of over 30% in size
# Procedure, shortened: (§1)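 Each medium arm—HPLM with 10% dialyzed FBS, or RPMI1640 with 5 mM glucose and 10% untreated or dialyzed FBS—was screened against an 11-point, 3-fold compound titration for 48 h at 37 °C, with CellTiter-Glo luminescence as endpoint.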
# [5] = Quantitative highthroughput screen to assess conditional lethalithy of P12 Ichikawa cells grown in Human Plasma-Like Medium with dialyzed fetal bovine serum (HPLM+ds) (AID 1963879); conditions: Potency: viability; also: series mostly up to about 46 µM; nearly all actives have a fitted effect of over 35% in size
# Procedure, shortened: as §1
# [6] = Quantitative highthroughput screen to assess conditional lethalithy of P12 Ichikawa cells grown in RPMI1640 with dialyzed fetal bovine serum (RPMI+ds) (AID 1963880); conditions: Potency: P12-Ichikawa viability; also: nearly all actives have a fitted effect of over 35% in size
# Procedure, shortened: as §1
# [7] = Cellular viability qHTS for adrenocortical cancer (ACC) cell line SW-13 (AID 1963989); conditions: SW-13 ACC cells viability, CellTiter-Glo, 48 h; activity (max response): hits give low values;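 also: cells grown in serum-free medium with ITS supplement; nearly all actives have a fitted effect of over 65% in size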
# Procedure, shortened: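 SW-13 cells in ITS-supplemented serum-free DMEM were plated overnight, then exposed for 48 h at 37C to compound titrations (up to 46 uM final). Viability was read by CellTiter-Glo luminescence; four-parameter logistic fits gave IC50 and efficacy.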
# [8] = Cellular viability qHTS for adrenocortical cancer (ACC) cell line NCI-H295R (AID 1963990); also: nearly all actives have a fitted effect of over 60% in size
# Procedure, shortened: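 Luminescent ATP read-out (CellTiter-Glo, 20 min RT) after 48 h drug exposure of NCI-H295R cells; a titration up to 46 uM final. Data normalized to doxorubicin (100% inhibition) and DMSO (0%); 4-parameter fit gives IC50, max response.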
# [9] = Quantitative highthroughput screen to assess conditional lethalithy of NOMO1 cells grown in RPMI1640 with untreated serum (RPMI+s) (AID 1963876); also: nearly all actives have a fitted effect of over 35% in size
# Procedure, shortened: as §1
# [10] = Quantitative highthroughput screen to assess conditional lethalithy of NOMO1 cells grown in Human Plasma-Like Medium with dialyzed fetal bovine serum (HPLM+ds) (AID 1963878); also: nearly all actives have a fitted effect of over 35% in size
# Procedure, shortened: as §1
# [11] = Quantitative highthroughput screen to assess conditional lethalithy of P12 Ichikawa cells grown in RPMI1640 with untreated serum (RPMI+s) (AID 1963881); conditions: Potency: viability; also: nearly all actives have a fitted effect of over 35% in size; also: potency is read from the fitted curve at half-maximal effect; as to Viability: series mostly up to about 46 µM
# Procedure, shortened: as §1
# [12] = Quantitative highthroughput screen to assess conditional lethalithy of SEM cells grown in Human Plasma-Like Medium with dialyzed fetal bovine serum (HPLM+ds) (AID 1963882); also: nearly all actives have a fitted effect of over 35% in size; also: potency is read from the fitted curve at half-maximal effect; as to Viability: series mostly up to about 46 µM
# Procedure, shortened: as §1
# [13] = Quantitative highthroughput screen to assess conditional lethalithy of SEM cells grown in RPMI1640 with dialyzed fetal bovine serum (RPMI+ds) (AID 1963884); also: nearly all actives have a fitted effect of over 35% in size; also: potency is read from the fitted curve at half-maximal effect; as to Viability: series mostly up to about 46 µM
# Procedure, shortened: as §1
# [14] = Quantitative highthroughput screen to assess conditional lethalithy of SEM cells grown in RPMI1640 with unreated serum (RPMI+s) (AID 1963883); also: nearly all actives have a fitted effect of over 35% in size
# Procedure, shortened: as §1
compound,measurement,setting,value
CCNCC(O)c1cccc(O)c1 (centres undefined),Potency,[1],inactive
CN1CCN(C(=O)O[C@H]2c3nccnc3C(=O)N2c2ccc(Cl)cn2)CC1,Potency,[1],inactive
same,Potency,[2],inactive
same,Potency,[3],inactive
same,Potency,[4],inactive
same,Potency,[5],inactive
same,Potency,[6],inactive
same,activity (max response),[7],9.33%
same,Potency,[8],inactive
O=C(N1CCCCC1Cc1ccccc1)n1cc(-c2ccc(-c3ccccc3)cc2)nn1 (centres undefined),Potency,[1],inactive
C=CCC1(CC(C)C)C(=O)NC(=O)NC1=O,Potency,[1],inactive
CC(N)Cc1c[nH]c2ccccc12 (centres undefined),Potency,[1],inactive
same,Potency,[2],inactive
same,Potency,[3],inactive
Cc1c(Cl)cccc1S(=O)(=O)Nc1nc(CC(=O)N2CCN(C)CC2)cs1,Potency,[1],inactive
same,Potency,[2],inactive
same,Potency,[3],inactive
CCCCNCC(O)c1ccc(O)cc1 (centres undefined),Potency,[1],inactive
CCNC(C)Cc1cccc(C(F)(F)F)c1 (centres undefined),Potency,[1],inactive
CCCCCCCCOC(=O)c1ccccc1C(=O)OCCCCCCCC,Potency,[1],inactive
CSCC[C@@H](NC(=O)[C@@H](Cc1ccccc1)NC(=O)CNC(=O)CNC(=O)[C@@H](N)Cc1ccc(O)cc1)C(=O)O,Potency,[1],inactive
same,Potency,[2],inactive
same,Potency,[3],inactive
same,Potency,[9],inactive
same,Potency,[4],inactive
same,Potency,[10],inactive
same,Potency,[5],inactive
same,Potency,[11],inactive
same,activity (max response),[7],3.41%
same,Potency,[8],inactive
COc1ccc(OC)c(C(O)C(C)N)c1 (centres undefined),Potency,[1],inactive
C[C@@H](CN1CCC(n2c(=O)[nH]c3cc(Br)ccc32)CC1)NC(=O)[C@@H]1C[C@H]1c1ccccc1,Potency,[1],inactive
CCCCNC(C)(C)[P+](=O)O,Potency,[1],inactive
OCCCCC#Cc1cncc(OC[C@@H]2CCN2)c1,Potency,[1],inactive
COc1ccsc1CNCC[C@@]1(c2ccccn2)CCOC2(CCCC2)C1,Potency,[1],inactive
same,Potency,[2],inactive
same,Potency,[3],inactive
CN(Cc1cccc(-c2ccncc2)c1)C(=O)Oc1ccc(-c2ccc(C(N)=O)cc2)cc1,Potency,[1],inactive
CCCCCn1cc(C(=O)c2cccc3ccccc23)c2ccccc21,Potency,[1],inactive
c1ccc([C@@H]2C[C@H]2NC2CCNCC2)cc1,Potency,[1],inactive
same,Potency,[2],inactive
O=[As]O[As]=O (centres undefined),Potency,[1],inactive
C#CC(C)(O)CC (centres undefined),Potency,[1],inactive
CN1C(=O)COc2c(C(=O)NC3CN4CCC3CC4)cc(Cl)cc21 (centres undefined),Potency,[1],inactive
same,Potency,[2],inactive
same,Potency,[3],inactive
same,Potency,[4],inactive
same,Potency,[5],inactive
same,Potency,[6],inactive
same,Potency,[11],inactive
same,Potency,[12],inactive
same,Potency,[13],inactive
same,Potency,[8],inactive
CN1C2CCC1CC(OC(=O)N1Cc3ccccc3NC1=O)C2 (centres undefined),Potency,[1],inactive
same,Potency,[2],inactive
same,Potency,[3],inactive
O=C(CC1NCCC[C@H]1O)Cn1cnc2cc(Br)c(Cl)cc2c1=O (some centres undefined),Potency,[1],inactive
CC(=O)OC1C[C@H](O[C@@H]2C(O)C[C@H](O[C@@H]3C(O)C[C@@H](OC4CC[C@]5(C)C(CCC6C5CC(O)[C@@]5(C)C(C7=CC(=O)OC7)CC[C@@]65O)C4)OC3C)OC2C)O[C@H](C)[C@H]1O[C@H]1OC(CO)C(O)C(O)C1O (some centres undefined),Potency,[1],inactive
Cc1sc2c(c1C)C(c1ccc(Cl)cc1)=NC(CC(=O)Nc1ccc(O)cc1)c1nnc(C)n1-2 (centres undefined),Potency,[1],inactive
same,Potency,[2],0.148 µM (active)
same,Potency,[3],0.105 µM (active)
NCCCCCNC1(c2ccccc2)CCCCC1,Potency,[1],inactive
CN(C)CCc1c[nH]c2ccc(CN3CCN(C)S3(=O)=O)cc12,Potency,[1],inactive
CCOC(=O)c1ccccc1C(=O)OCC,Potency,[1],inactive
Cc1ccccc1CN1CCC(N2CCC(n3c(=O)[nH]c4ccccc43)CC2)CC1,Potency,[1],inactive
CN(C)CCc1ccc(O)cc1,Potency,[1],inactive
same,Potency,[2],inactive
same,Potency,[3],inactive
same,Potency,[4],inactive
same,Potency,[5],inactive
same,Potency,[12],inactive
same,Potency,[14],inactive
same,Potency,[8],inactive
CN=C(NS(=O)(=O)c1ccc(Cl)cc1)N1C[C@H](c2ccccc2)C(c2ccc(Cl)cc2)=N1,Potency,[1],inactive
same,Potency,[2],20.6 µM (active)
same,Potency,[3],20.6 µM (active)
N#Cc1ccc([C@H]2CCCC[C@H]2O)cc1C(F)(F)F,Potency,[1],inactive
CCCCCCn1c(=O)c(C(=O)Nc2ccc(C(=O)OCCC)cc2)c(O)c2ccccc21,Potency,[1],inactive
same,viability (% of control),[2],62.6% [at 9.25 µM]
same,"viability, % of control",[3],83.2% [at 9.25 µM]
O=C(N1CCOCC1)N1CCN(c2ccc(Cl)cc2)CC1,Potency,[1],inactive
CCN(CC)N(O)N=O,Potency,[1],inactive
O=C(N[C@@H]1N=C(c2ccccc2F)c2cccc3c2N(CC3)C1=O)c1cc2ccccc2[nH]1,Potency,[1],inactive
CC(Cc1ccccc1)NC=O (centres undefined),Potency,[1],inactive
NC1(c2ccccc2)CCCCC1,Potency,[1],inactive
NCC(O)c1cccc(O)c1 (centres undefined),Potency,[1],inactive
O=P1(N(CCCl)CCCl)NCCCO1 (centres undefined),Potency,[10],inactive
same,Potency,[11],14.8 µM (active)
same,Potency,[12],9.35 µM (active)
same,Potency,[13],9.35 µM (active)
O=C1CC[C@@]2(O)[C@H]3Cc4ccc(O)c5c4[C@@]2(CCN3CC2CC2)[C@H]1O5,Potency,[5],inactive
same,Potency,[11],inactive
same,Potency,[12],inactive
same,Potency,[14],inactive
same,Potency,[13],inactive
C[C@H](N)[C@H](O)c1ccc(O)c(O)c1,Potency,[1],inactive
same,Potency,[3],inactive
same,activity (max response),[7],5.15%
same,Potency,[8],inactive
Nc1ccccc1C(=O)OCC(O)CO (centres undefined),Potency,[1],inactive
same,Potency,[3],inactive
same,activity (max response),[7],6.9%
O=[N+]([O-])/N=C1\NCCN1Cc1ccc(Cl)nc1,Potency,[1],inactive
same,Potency,[3],inactive
same,activity (max response),[7],-5.88%
C=C1CC[C@@]2(O)[C@H]3Cc4ccc(O)c5c4[C@@]2(CCN3CC2CC2)[C@H]1O5,Potency,[1],inactive
same,Potency,[3],inactive
same,activity (max response),[7],2.67%
COc1ccc(C(CN(C)C)C2(O)CCCCC2)cc1 (centres undefined),Potency,[1],inactive
same,Potency,[3],inactive
same,Potency,[10],inactive
same,Potency,[5],inactive
same,Potency,[11],inactive
same,activity (max response),[7],0.648%
same,Potency,[8],inactive
CC(C)NC(C)C,Potency,[1],inactive
same,Potency,[2],inactive
same,activity (max response),[7],17.3%
same,Potency,[8],inactive
